# ELG1 DNA repair: blocks ELG1-dependent DNA repair in HEK293T cells | Potency, µM (series often up to 46.1 µM), without a hit: at the top dose activity change, negative = inhibition, usual class: inhibitors | HEK293T ELG1-luciferase reporter, luminescence, 16 h; DNA damage induced by 5-fluorouridine | AID 504467 | 330,000 compounds, 2.3% hits; also: potency is read from the fitted curve at half-maximal effect; % is scaled to controls: 0 for no effect and ±100 for the full control effect; nearly all actives have a fitted effect of over 55% in size
#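 DMSO vehicle served as the neutral condition. Each well held 2,000 cells given 5-fluorouridine plus compound; after 16 hr at 37 °C/5% CO2, ONE-Glo was added and luciferase measured 30 min later.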
# p53 reactivation: restores transcriptional activity of mutant p53; H1299 p53-A138V BP100-luciferase reporter, luminescence, 24 h; 320,000 compounds, 0.063% hits; Potency, µM (titrated, usually from 92.2 µM), inactives show at the top dose activity change, positive = activation, hits mostly activators; also: potency is read from the fitted curve at half-maximal effect; % of control where 0% means no effect; nearly all actives have a fitted effect of over 45% in size
#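 H1299 (p53-null), stable ts p53-A138V + BP100-Luc; 1000 cells/well, Opti-MEM/10% FBS; cpd 4 pt, 1:5; 24 h, 37 deg C, 5% CO2; detection reagent 10 min RT; luminescence.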
# Giardia kill: kills Giardia lamblia | activity change, % at 7.66 µM, hits read low | 340,000 compounds, 0.15% hits | Giardia lamblia trophozoite viability | AID 540267; in the data active = activity change below about -80%; inconclusive = between about -30% and that limit;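 also: parasites exposed to compound for two days anaerobically before the ATP read; % is scaled to controls: 0 for no effect and ±100 for the full control effect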
#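 ATP-content bioluminescence gauges trophozoite survival. Cells (100/well) receive compound and incubate anaerobically for 48 hrs at 37 deg C; detection reagent follows for 15-30 min at room temperature.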
# VP16 counter: counter-screen for ROR gamma inhibitors: Gal4-VP16 reporter; Drosophila S2 Gal4-VP16 UAS-luciferase, luminescence, 20 h; Potency, µM (top dose mostly 53.6 µM), inactives show top-dose activity, negative = inhibition, hits mostly inhibitors; 310,000 compounds, 3.5% hits;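 also: Gal4-VP16 expression switched on by copper sulfate through the metallothionein promoter; potency is read from the fitted curve at half-maximal effect; % is scaled to controls: 0 for no effect and ±100 for the full control effect; nearly all actives have a fitted effect of over 50% in size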
# RORgamma inh: ROR gamma (mouse) transcription inhibition | Potency, µM (series often up to 53.6 µM), for the others: at the highest dose activity change, negative = inhibition, usual class: inhibitors | Drosophila S2 Gal4-RORgamma UAS-luciferase reporter, 20 h | P51450 | 310,000 compounds, 5.4% hits; also: potency is read from the fitted curve at half-maximal effect; % is scaled to controls: 0 for no effect and ±100 for the full control effect; nearly all actives have a fitted effect of over 60% in size
#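 In this cell-based reporter format, copper sulfate (700 uM final) drives Gal4–ROR gamma fusion expression from a metallothionein promoter in Drosophila Schneider cells; compounds preincubated 1 hr, reporter read after 20 hr at ambient temperature.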
# BRCA1 expr act: increases BRCA1 expression; MCF7-BRCA1-FFLuc reporter, luminescence, 48 h; response scale: scaled: vehicle 0%, 10 µM genistein 100%; 380,000 compounds, 1.1% hits; Potency, µM (highest dose often 46.1 µM), without a hit: at the top dose activation, actives largely listed as activators; also: potency is read from the fitted curve at half-maximal effect; nearly all actives have a fitted effect of over 80% in size
#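 48 h compound treatment of MCF7-BRCA1-FFLuc cells (phenol-red free MEM, 37 °C), then 15 min with luciferase substrate and luminescence imaging.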
# ELG1-Luc inh: inhibits ELG1-dependent DNA repair in HEK293T cells, confirmed | shares compounds with ELG1 DNA repair | HEK293T ELG1-luciferase levels, luminescence; cells co-treated with 5-fluorouridine | Potency, µM (series often up to 46.1 µM), without a hit: at the top dose activity change, negative = inhibition, hits mostly inhibitors | 670 compounds, 68% hits; also: potency is read from the fitted curve at half-maximal effect; % is scaled to controls: 0 for no effect and ±100 for the full control effect; nearly all actives have a fitted effect of over 55% in size
# ELG1-Luc MMS: confirmation of human ELG1 repair inhibitors, MMS stimulated | shares compounds with ELG1 DNA repair | HEK293T luciferase-tagged ELG1 level, MMS stimulated | Potency, µM (highest dose often 46.1 µM), for the others: at the top dose activity change, negative = inhibition, actives largely listed as inhibitors | 670 compounds, 53% hits | AID 624249; also: potency is read from the fitted curve at half-maximal effect; % is scaled to controls: 0 for no effect and ±100 for the full control effect; nearly all actives have a fitted effect of over 60% in size
# ELG1 5FU viab: confirmation of ELG1 repair inhibitors: viability with 5FU | shares compounds with ELG1 DNA repair | cell viability with 5-FU, ELG1-dependent repair | Potency, µM (titrated, usually from 46.1 µM), inactives show at the highest dose activity change, negative = viability loss, most hits filed as cytotoxic | 670 tested, under 10 active | AID 624250;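 also: ELG1-luc HEK293T cells cotreated with 5-fluorouridine at 10 µM final; potency is read from the fitted curve at half-maximal effect; viability measured 16 h after compound addition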
# ELG1 MMS viab: confirmation of ELG1 repair inhibitors: viability with MMS. shares compounds with ELG1 DNA repair. Cell viability with MMS, ELG1-dependent DNA repair. Potency, µM (titrated, usually from 46.1 µM), for the others: top-dose activity change, negative = viability loss, usual class: cytotoxic. 670 compounds, 33% hits. AID 624251;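 also: ELG1-luc HEK293T cells co-treated with 10 µM MMS; potency is read from the fitted curve at half-maximal effect; viability read 16 h after compound addition; % is scaled to controls: 0 for no effect and ±100 for the full control effect; nearly all actives have a fitted effect of over 60% in size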
# ELG1 unstim viab: counter-screen for ELG1 repair inhibitors: unstimulated cell viability | shares compounds with ELG1 DNA repair | cell viability counter-screen, unstimulated, luminescence | Potency, µM (top dose mostly 45.9 µM), for inactives: at the top dose activity change, negative = loss of viability, actives largely listed as cytotoxic | 900 compounds, 8% hits | AID 624252;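 also: potency is read from the fitted curve at half-maximal effect; compound exposure lasted 16 hours before reading; % is scaled to controls: 0 for no effect and ±100 for the full control effect; nearly all actives have a fitted effect of over 55% in size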
# Starred values were filed as active, the others as inactive; ? = inconclusive; . = no result shown; [ ] = dose if it differs, or a comment. An excerpt weighted towards active compounds, which were near 7.6% of everything screened. Unless noted, calls follow the shape of the dose curve; as a rule, active = well fitted curve in the direction sought with a large enough effect; inconclusive = small, poorly fitted or top-dose-only effect, or another doubt; inactive = no such curve, though single readings can be large; an effect the other way counts as inactive or inconclusive.
SMILES,ELG1 DNA repair,p53 reactivation,Giardia kill,VP16 counter,RORgamma inh,BRCA1 expr act,ELG1 unstim viab,others
COc1ccccc1C(=O)COC(=O)c1ccccc1OCC(=O)Nc1ccc(SC(F)F)cc1,4.61µM*,10.1%,-0.6,-17.7%,29.5%,-70.6%,-20.0%,ELG1-Luc inh=7.05µM*;ELG1-Luc MMS=?;ELG1 5FU viab=?;ELG1 MMS viab=1.2%
COc1ccc(-c2nn(-c3ccccc3)cc2/C=N/NC(=O)c2cccc(S(=O)(=O)Nc3ccccc3OC)c2)cc1,1.5%,14.3%,-21.2,1.26µM*,1.26µM*,-4.9%,.,
CC1C2CC(C(S(=O)(=O)N3CCOCC3)C2=O)C1(C)C (stereo not drawn),9.2%,9.4%,-3.5,2.1%,-5.3%,6.6%,.,
Cc1ccc(N2C(=O)N(CC(=O)Nc3cccc(Cl)c3)C(=O)C2C)cc1 (stereo not drawn),14.7%,6.4%,8.6,.,.,-11.8%,.,
c1ccc2sc(SCSc3nc4ccccc4s3)nc2c1,?,6.6%,4.1,11.4%,-18.2%,75.5%,.,
CC1=NN(C(=O)c2ccc(Cn3ccc([N+](=O)[O-])n3)cc2)C(O)(C(F)(F)F)C1 (stereo not drawn),-4.1%,-2.9%,-10.3,12.6µM*,10µM*,0.2%,.,
COc1ccc(-n2nc(C(=O)NCC(=O)N3CCC(C)CC3)c3ccccc3c2=O)cc1,?,?,-2.1,-17.1%,4.5%,102.9%,.,
COc1ccc(NC(=O)c2ccc([N+](=O)[O-])o2)cc1,?,.,-94.9*,.,.,-63.3%,.,
C[C@H](CO)N1C[C@H](C)[C@@H](CN(C)C(=O)Nc2ccc3c(c2)OCO3)Oc2ccc(NC(=O)CCN3CCOCC3)cc2C1=O,?,3.4%,9.6,.,.,-1.7%,.,
COc1ccc(-c2cc(-c3ccc(OC)c(OC)c3)n[nH]2)c(O)c1,?,?,-11.3,?,3.98µM*,?,.,
Cc1ccc(C(=O)NNC(=O)c2cccc3ccccc23)cc1,.,.,-24.9,.,.,35.2%,.,
COc1ccc(N(CC(=O)N2CCN(Cc3ccccc3)CC2)S(C)(=O)=O)cc1OC,-5.9%,6.2%,10.8,-5.3%,-29.4%,-0.2%,.,
CCOc1cc(C(=S)N2CCOCC2)ccc1OS(=O)(=O)c1ccccc1,?,-0.1%,-0.4,-19.7%,28.7%,-31.6%,.,
Cc1cccc(C(=O)O/N=C(\N)c2ccc(Br)cc2)c1,?,?,-2.9,-25.9%,-36.9%,10.0%,.,
COc1ccc(/C=N/Nc2nc(C)nc(N)n2)cc1,?,2.3%,4.7,5.9%,-7.0%,54.8%,.,
COc1ccc(-c2nn(-c3ccccc3)cc2/C=N/NC(=O)c2ccc3c(c2)OCO3)cc1,?,0.1%,.,-25.8%,2.51µM*,.,.,
COc1ccc(N2C(=O)CC(Sc3nnc(-c4ccccc4F)n3C)C2=O)cc1 (stereo not drawn),1.2%,-2.5%,5.5,?,?,4.0%,.,
NCC12CC3CC(C1)CC(c1ccc(Cl)cc1)(C3)C2,?,-10.2%,-5.4,?,?,-80.7%,.,
CC(=O)c1cccc(NC(=O)c2ccc(CN3CCc4ccccc4C3)cc2)c1,8.2µM*,.,-13.0,?,15.9%,3.3%,.,
COc1ccc(CCc2nnc(CCC(=O)N(C)Cc3ccnc4ccccc34)o2)cc1,?,4.5%,3.6,?,?,-1.3%,?,ELG1-Luc inh=?;ELG1-Luc MMS=7.05µM*;ELG1 5FU viab=-7.5%;ELG1 MMS viab=6.28µM*
CC(C)(C)c1cc(CCC(=O)N2CCCC2)cc(C(C)(C)C)c1O,5.5%,4.2%,-10.9,-6.7%,-14.4%,-0.1%,.,
COc1ccccc1CCc1nnc(CCC(=O)N(C)Cc2cccc3cnccc23)o1,?,5.7%,-5.6,6.6%,5.7%,?,.,
COc1ccc(C(=O)N/C(=C\c2cccs2)c2nc3ccccc3[nH]2)cc1OC,2.31µM*,0.2%,-4.5,-14.1%,20.3%,1.6%,?,ELG1-Luc inh=7.91µM*;ELG1-Luc MMS=0.8%;ELG1 5FU viab=?;ELG1 MMS viab=-0.9%
CCOc1ccc(N(C(C)C(=O)NCCSc2ccc(C)cc2)S(C)(=O)=O)cc1 (stereo not drawn),.,.,.,.,.,-5.0%,.,
Fc1ccc(COc2ccc(Br)cc2CNCc2ccncc2)cc1,?,0.0%,-9.9,-7.8%,-0.9%,-34.2%,?,ELG1-Luc inh=28.1µM*;ELG1-Luc MMS=?;ELG1 5FU viab=-7.2%;ELG1 MMS viab=?
CC(=O)N1CCN(CC(=O)Nc2ccccc2C(=O)Nc2ccccc2)CC1,?,1.3%,-10.3,.,.,-0.5%,-0.9%,ELG1-Luc inh=3.53µM*;ELG1-Luc MMS=43.4%;ELG1 5FU viab=?;ELG1 MMS viab=-2.1%
CS(=O)(=O)N1CCCC(c2nc(-c3ccc(S(=O)(=O)NCc4ccccc4)cc3)no2)C1 (stereo not drawn),3.66µM*,1.9%,-4.6,?,9.5%[10 µM],-55.3%,14.1µM*,ELG1-Luc inh=14.1µM*;ELG1-Luc MMS=1.99µM*;ELG1 5FU viab=-20.0%;ELG1 MMS viab=1.99µM*
Cc1cccc(-n2c(N)c(-c3nc4ccccc4n3C)c3nc4ccccc4nc32)c1,1.84µM*,-0.4%,-17.9,5.01µM*,2.82µM*,-4.9%,?,ELG1-Luc inh=2.23µM*;ELG1-Luc MMS=5.4%;ELG1 5FU viab=?;ELG1 MMS viab=-3.9%
CCn1c(C)cc(C(=O)COC(=O)c2cccnc2SC)c1C,?,?,6.5,.,.,?,11.9%,

# Assay outcomes (PubChem BioAssay)
